The supplement of paper PMC5407854, “Inhibitor of ppGalNAc-T3-mediated O-glycosylation blocks cancer cell invasiveness and lowers FGF23 levels” (eLife, 2017)
The full ranking holds about 1,700 compounds; the median of “T3 sensor activation Q score (MG/GFP ratio z-score vs DMSO controls)” is about 0.25, and the highest 2% start at about 1.9. The full list was thinned out, with the highest values kept by preference.

tested on: ppGalNAc-T3 sensor; experiment: T3 sensor activation Q score (MG/GFP ratio z-score vs DMSO controls) (SD units); higher = more sensor activation (inhibition of ppGalNAc-T3 glycosylation); conditions: HEK293 sensor cells; 10 µM; 6 h
Description: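 Cells were treated with compound at 10 uM for 6 h, then MG/GFP ratio was read by flow cytometry (10,000 cells per well, duplicate wells). Q = (R - R_neg)/SD_neg relative to DMSO vehicle controls; the signal rises when the glycosyltransferase is inhibited.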

| SMILES | T3 sensor activation Q score |
| --- | --- |
| CC1=C2C3OC(=O)C(C)C3CCC2(C)C=C(Cl)C1=O (configuration not stated) | 1.1 |
| Cc1ccc(NC(=O)c2ccc(CN3CCN(C)CC3)cc2)cc1Nc1nccc(-c2cccnc2)n1 | -1.55 |
| CN(C)c1ccc(N=Nc2ccccn2)cc1 | -0.95 |
| Cc1ccc2c(c1)c1ccc3c(c1n2C)C(=O)C=CC3=O | -1.5 |
| Cc1c(-c2ccccc2)n(O)[n+]([O-])c1-c1ccccc1 | 0.7 |
| Cc1cnc(SCc2ccc(Cl)cc2Cl)[nH]c1=O | -0.3 |
| CCOC(=O)c1cc(OCC)c2c(ccc3ccccc32)n1 | 1.85 |
| CC1(C)N=C(N)NC(=NCCCOc2ccc([N+](=O)[O-])cc2)N1 | 0.35 |
| CCOC(=O)c1cc[nH]c1CC(=O)NC | 0.6 |
| COC(=O)c1cc2c(n1S(=O)(=O)c1ccc(C)cc1)C(=O)C(=O)c1[nH]cc(C(=O)OCc3ccccc3)c1-2 | 0.25 |
| c1ccc2[nH]c(CCCCCc3nc4ccccc4[nH]3)nc2c1 | -0.5 |
| Cc1ccc(S(=O)(=O)N2CC=C(N)N2)cc1 | -0.2 |
| C=CCNC(=S)NCC | 1.9 |
| CSc1cccc(NC(=O)Nc2ccccc2C(N)=O)c1 | 0.9 |
| C#Cc1cccc(NC(=O)c2ccc(Cl)cc2Cl)c1 | -0.65 |
| COC(=O)CC1OCC=C2CN3CCC45C6=CC(=O)C(=O)C([N+](=O)[O-])=C6NC4C1C2CC35 (configuration not stated) | -0.2 |
| O=C(Nc1cccc2ccccc12)c1ccccc1 | -0.45 |
| Cn1c(=O)c2c(nc(OCCc3ccccc3)n2C)n(C)c1=O | 1.6 |
| OCCCCc1nccc2c1[nH]c1ccccc12 | 1 |
| O=c1cc(-c2cccnc2)oc2c1ccc1ccccc12 | 1.25 |
| CC1=Nc2ccccc2/C1=C\c1c(C)[nH]c2ccccc12 | -0.45 |
| OC(COc1ccc(Cl)cc1)CN1CCN(c2cccc(Cl)c2)CC1 (configuration not stated) | -0.65 |
| Cc1nnc2nc(-c3ccccc3)nc(-c3ccccc3)n12 | -1.75 |
| OCC1(CO)CC2(C1)CC(CO)(CO)C2 | -1.15 |

| SMILES | T3 sensor activation Q score |
| --- | --- |
| COc1ccc(NC(=O)CC(C)=O)c(OC)c1 | -0.1 |
| O=C(NN1CCCCC1)NN1CCCCC1 | 1.35 |
| Nc1ccc(C(=O)Nc2cccc(N)c2)cc1 | -1.35 |
| C#Cc1cccc(Nc2ncnc3cc(OCCOC)c(OCCOC)cc23)c1 | 2.15 |
| c1ccc(-c2nnc3nc(N4CCCCC4)nc(N4CCCCC4)n23)cc1 | 1.3 |
| COC1=C[C@@H](C)[C@@H]2C[C@H]3OC(O)C[C@H]4C(C)=C(OC)C(=O)[C@H]([C@@]2(C)C1=O)[C@@]34C (some centres not stated) | 0.4 |
| CCOC(=O)C1(C#N)C(=O)CSC1=Nc1ccccc1Cl (configuration not stated) | -1.05 |
| Cc1nc(C(N)=O)nc2ccccc12 | 0.2 |
| N=C(N)n1c(N)nc2ccccc2c1=O | -0.55 |
| NC(N)=NS(=O)(=O)c1ccc(N=C2C(=O)Nc3ccccc32)cc1 | 0.3 |
| c1cc(CN2CCCNCCNCCCNCC2)ccc1CN1CCCNCCNCCCNCC1 | -0.5 |
| O=[N+]([O-])c1cccc(-c2nc3ccccc3s/c2=N/O)c1 | 1.3 |
| CCOc1ccc(NC(=O)C2CCCN(C)C2)cc1 (configuration not stated) | 0.6 |
| CN(C)c1ccc(/C=C2/C=C(c3ccc4c(c3)CCCC4)OC2=O)cc1 | 0.9 |
| C=CCNC(=S)N1CCN(c2ccccc2Cl)CC1 | -0.25 |
| O=C1N=NC2=C1c1c3ccccc3c(O)n1CC2 | 1.7 |
| CC(=O)Nc1ccc2cc3ccc(NC(C)=O)cc3nc2c1 | 0.2 |
| O=C(Nc1ccc(O)c(C(=O)O)c1)Oc1ccccc1 | 0.9 |
| OC[C@H]1O[C@@H](n2cnc3c2NC=NC[C@H]3O)C[C@@H]1O | 1.3 |
| Cc1nnc2nc(N)[nH]n2c1=O | -1.2 |
| CC(=NO)C1CC(CC(=O)O)C1(C)C (configuration not stated) | -0.55 |
| C=CCOc1ccc(S(C)(=O)=O)cc1 | 1.85 |
| CCOc1ccc(NC(=S)NC(=O)c2ccco2)cc1 | -1.05 |
| CC(=O)[C@H]1CC[C@H]2[C@@H]3CCC4=CC(=O)CC[C@]4(C)[C@@]3(F)[C@@H](O)C[C@]12C | 0.55 |

| SMILES | T3 sensor activation Q score |
| --- | --- |
| CC(C)CCCCCCCCCCCCC(=O)NCC(=O)NC1C(C)OC(Nc2ncnc3nc[nH]c23)C(O)C1O (configuration not stated) | -1.5 |
| CCOC(=O)/C=C/c1nc(C(=O)OCC)c(C)c(=O)[nH]1 | 1.9 |
| Cc1ccncc1C(N)=O | 1.9 |
| Nc1ccc2c(c1)Cc1cc(Cl)c(Cl)cc1-2 | -0.65 |
| c1ccc(N=NN2CCOCC2)cc1 | -0.75 |
| CN(C)S(=O)(=O)c1ccccc1N=C=S | -1.15 |
| CC1(C)CC(Nc2ccc(Nc3ccccc3)cc2)CC(C)(C)N1 | 1.85 |
| CCCNC(=O)c1ccccc1C(=O)NC1(C(=O)NCCC)CCCC1 | -0.35 |
| COc1ccc([N+](=O)[O-])cc1NS(=O)(=O)c1ccc(C)cc1 | -0.7 |
| CC(=O)NCCCOc1ccc([N+](=O)[O-])cc1Cl | -0.6 |
| O=C(Nc1cccc([N+](=O)[O-])c1)c1cccc(C(=O)Nc2cccc([N+](=O)[O-])c2)c1 | -0.25 |
| CN(C)c1nc(=NCc2ccco2)ss1 | -1.15 |
| NC(=O)c1cc2c3ccccc3ccn2c1-c1ccccc1 | 2.95 |
| CC1=CC2C(C(O)CC3(C)C2CC(C)C32OCOC23COCO3)C2(C)CC(=CO)C(=O)C=C12 (configuration not stated) | -3.35 |
| O=c1cc(-c2ccccc2)nc2cc(-c3ccco3)[nH]n12 | 0.35 |
| NC(=O)CCC(C(=O)O)N1C(=O)c2ccc(O)cc2C1=O (configuration not stated) | -0.1 |
| NS(=O)(=O)c1ccc(NC(=S)NC(=O)c2ccco2)cc1 | 1 |
| CC(=O)CC[N+](C)(C)C | 0.75 |
| O=C(C(=O)c1cccnc1)c1cccnc1 | 1.75 |
| COc1cc(Cl)c(CC(=O)c2c[nH]c3ccccc23)cc1OC | 1.05 |
| C(=N\n1cnnc1)/c1ccc2c(c1)CCC2 | 0.05 |
| O=C1CSC(c2cccs2)N1c1nncs1 (configuration not stated) | 0.05 |
| CC(=O)NC1(C(=O)O)CCCC1 | -1.1 |
| COc1ccc(OC)c(NC(=O)c2cc3oc4ccccc4c3cc2O)c1 | -1.55 |

| SMILES | T3 sensor activation Q score |
| --- | --- |
| CCC(C)NC(=O)c1cccc(C)c1 (configuration not stated) | 1.35 |
| Oc1ccc(Nc2ccnc3cc(Cl)ccc23)cc1 | 1.1 |
| Cc1nc2ccccc2nc1NS(=O)(=O)c1ccc(N)cc1 | -0.1 |
| COc1cc2ncnc(Nc3ccc(F)c(Cl)c3)c2cc1OCCCN1CCOCC1 | 1.2 |
| N#CC1=C2CCCCC2(O)NC1=O (configuration not stated) | -0.45 |
| O=C(c1ccccc1)C1C(c2ccccc2)C1[N+](=O)[O-] (configuration not stated) | 1.7 |
| COc1ccccc1NC(=O)c1cc2ccccc2cc1O | -0.55 |
| CC1(c2ccccc2)O[C@@H]2C[C@H]3[C@@H]4CCC5=CC(=O)C=C[C@]5(C)[C@@]4(F)[C@@H](O)C[C@]3(C)[C@]2(C(=O)CO)O1 (some centres not stated) | 3.35 |
| CC(C)(C)n1nc(C2CC2)cc1NC(=O)Nc1ccc(Cl)cc1 | 0.7 |
| CCOc1ccc(/C=C2\CCc3ccccc3C2=O)cc1 | 1.85 |
| Cc1ccc(NC(=O)Nc2ccccc2C(N)=O)cc1 | -0.95 |
| CC(=O)CC(=O)Nc1ccc2ccccc2c1 | 1.25 |
| CCOC(=O)Nc1c(Cl)n(C)c(=O)n(C)c1=O | 1.75 |
| NC(N)=NCCCS(=O)(=O)Nc1ccc(Nc2c3ccccc3nc3cc([N+](=O)[O-])ccc23)cc1 | -0.75 |
| C=CCNC(=S)Nc1c(N)n(C)c(=O)n(C)c1=O | 0.75 |
| O=C1/C(=C\c2ccc([N+](=O)[O-])cc2)CCc2ccccc21 | 0.4 |
| CC(C)(C)NC(=O)c1ccc(C(=O)NC(C)(C)C)cc1 | -0.4 |
| CCCSc1ncnc2[nH]ncc12 | 1.45 |
| COc1cc2c(c(OC)c1O)C(=O)CO2 | 1.55 |
| O=C(Nc1ccc(Nc2ccncc2)cc1)c1ccc(Nc2ccnc3ccc([N+](=O)[O-])cc23)cc1 | 9.85 |
| O=C(O)CSc1nc2ccccc2s1 | -0.1 |
| Cc1ccn(C)c(=N)c1 | 2 |
| C/C(=N\NC(=S)N1CC2CCC(CC2)C1)c1cnccn1 | -1.2 |
| Nc1nc(Nc2ccccc2)n[nH]1 | -0.55 |

| SMILES | T3 sensor activation Q score |
| --- | --- |
| COc1cc(NC(C)=O)c2ncccc2c1NC(C)=O | 1.2 |
| Cn1nc(SCc2ccccc2)c(=O)n(C(c2ccccc2)c2ccccc2)c1=O | -0.65 |
| C[C@@H]1O[C@@H](Oc2c(-c3cc(O)c(O)c(O)c3)oc3cc(O)cc(O)c3c2=O)[C@H](O)[C@H](O)[C@H]1O | 0.05 |
| CC(=O)NS(=O)(=O)c1ccc2sc(C)nc2c1 | 0.15 |
| Nc1ncnc2c([C@@H]3O[C@H](CO)[C@@H](O)[C@H]3O)c[nH]c12 | 0.15 |
| O=C(COc1ccc([N+](=O)[O-])cc1Cl)N1CCOCC1 | 1.85 |
| Cn1cnc2ncnn2c1=S | -1.2 |
| Nc1c(Cl)cc(S(N)(=O)=O)cc1S(N)(=O)=O | 1.1 |
| CCN(CC)Cc1cc2[nH]c3c4ccc(Cl)cc4ncc3c2cc1OC | 1.9 |
| O=C(c1ccc(OCCN2CCCCC2)cc1)c1c(-c2ccc(O)cc2)sc2cc(O)ccc12 | 2.7 |
| Oc1c(N=Nc2nn[nH]n2)ccc2ccccc12 | 1.25 |
| Nc1nc(N)c2cc(Sc3ccc4ccccc4c3)ccc2n1 | 1.15 |
| O=c1cc(-c2ccc(Cl)cc2)[nH]c2ccccc12 | 0 |
| CN(CCC#N)c1ccc(/C=C(\C#N)c2cccc(C(F)(F)F)c2)cc1 | -0.05 |
| O=C(C(Cl)Cl)N1CC2CCC(CC2)C1 | 1.4 |
| CCOC(=O)Nc1c2ccccc2nc2ccccc12 | -1.8 |
| O=c1cc(-c2ccccc2)oc2ccc(O)cc12 | 0.15 |
| CCc1ccc(CCN2C(=O)c3ccccc3C2=O)nc1 | 0.1 |
| C1CCc2nc3c(nc2C1)CCCC3 | -0.2 |
| S=c1[nH]cc2cnccn12 | -1.4 |
| NC(=O)Nc1ccc(Nc2ccccc2)cc1 | 0.7 |
